For test [1], the system named is PRMT1 (protein arginine N-methyltransferase 1). The experiment in a line: PRMT1 binders on small-molecule microarrays, primary screen, biochemical, small-molecule microarray, 635 nm fluorescence (AID 1088).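 Note: binding of Prmt1 protein to compounds spotted on small-molecule microarray slides.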 To be noted: small-molecule microarray binding, higher = more signal.
A short description of test [2]: yeast growth modulation, basal conditions, primary screen, YJM789 clinical isolate, OD600, 24 h (AID 1089).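 Note: growth of clinical yeast isolate S. cerevisiae YJM 789 seeded 1000 cells per well; test concentration not given here.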 To be noted: S. cerevisiae YJM789 growth, higher = more signal, called active from +8 up or from −8 down.
Test [3] is described as follows: fission yeast growth modulation, primary screen, strain 972, OD600, 24 h, no modulator (AID 1090).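 Note: basal condition with compound alone and no growth modifier present; test concentration not given here.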 To be noted: S. pombe 972 growth, higher = more signal, called active from +8 up or from −8 down.
Test [4] can be described thus: S. cerevisiae growth modulation with rapamycin, primary screen, strain BY4716, OD600, 96 h (AID 1091). Note: test concentration not given here. The following applies: higher = more signal, called active from +8 up or from −8 down.
In test [5] the target is Torsin-1A-interacting protein 2 (Homo sapiens) (UniProt Q8NFQ8). As to the kind of experiment: LULL1 binders on small-molecule microarray, primary screen, cell lysate, human LULL1 lysate, 635/667 nm fluorescence (AID 1092).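 Note: probe is lysate of COS7 cells overexpressing human LULL1; score merges per-feature 667 nm fluorescence with signal-to-noise.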 The following applies: hLULL1 lysate binding, 635 nm fluorescence, higher = more signal.
Test [6] in a line: E. coli growth modulation, two-sided OD650, primary screen, E. coli filamentation project, strain DRC41, 24 h (AID 1093).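 Note: MC1000 strain lacking acrAB efflux and sulA so SOS filamentation is blocked; test concentration not given here.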 The following applies: OD650, 24 h, higher = more signal, called active from +8 up or from −8 down.
Test [7] is described as follows: small-molecule microarray binders of probe aLefty2, primary screen, biochemical, biotinylated probe, 635/667 nm fluorescence (AID 1094).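 Note: score merges spot fluorescence near 667 nm with spot signal-to-noise ratio.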 To be noted: higher = more signal.
The test system of test [8] is Noggin (protein binding on small-molecule microarray). The experiment in a line: Noggin binders on small-molecule microarray, primary screen, biochemical, 635/667 nm fluorescence (AID 1095).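 Note: score merges 667 nm feature fluorescence with signal to noise over triplicate slides.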 To be noted: 635 nm fluorescence, higher = more signal.
Test [9] concerns the target Neurogenic locus notch homolog protein 3 (Homo sapiens) (UniProt Q9UM47). As to the kind of experiment: NOTCH3 binders on small-molecule microarray, primary screen, biochemical, 635/667 nm fluorescence (AID 1096). To be noted: NOTCH3 binding, 635 nm fluorescence, higher = more signal.
A short description of test [10]: small-molecule microarray binders of probe aEGFR, primary screen, biochemical, biotinylated probe, 635/667 nm fluorescence (AID 1097).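 Note: probe is a biotinylated anti-EGFR antibody binding compounds printed on slides; score combines fluorescence near 667 nm and signal to noise of each spot.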 The following applies: higher = more signal.

Molecules are shown by their SMILES. Calls of active or inactive are those of the source.

Chain of Neurogenic locus notch homolog protein 3 (Homo sapiens) (Q9UM47 whole entry, looked up): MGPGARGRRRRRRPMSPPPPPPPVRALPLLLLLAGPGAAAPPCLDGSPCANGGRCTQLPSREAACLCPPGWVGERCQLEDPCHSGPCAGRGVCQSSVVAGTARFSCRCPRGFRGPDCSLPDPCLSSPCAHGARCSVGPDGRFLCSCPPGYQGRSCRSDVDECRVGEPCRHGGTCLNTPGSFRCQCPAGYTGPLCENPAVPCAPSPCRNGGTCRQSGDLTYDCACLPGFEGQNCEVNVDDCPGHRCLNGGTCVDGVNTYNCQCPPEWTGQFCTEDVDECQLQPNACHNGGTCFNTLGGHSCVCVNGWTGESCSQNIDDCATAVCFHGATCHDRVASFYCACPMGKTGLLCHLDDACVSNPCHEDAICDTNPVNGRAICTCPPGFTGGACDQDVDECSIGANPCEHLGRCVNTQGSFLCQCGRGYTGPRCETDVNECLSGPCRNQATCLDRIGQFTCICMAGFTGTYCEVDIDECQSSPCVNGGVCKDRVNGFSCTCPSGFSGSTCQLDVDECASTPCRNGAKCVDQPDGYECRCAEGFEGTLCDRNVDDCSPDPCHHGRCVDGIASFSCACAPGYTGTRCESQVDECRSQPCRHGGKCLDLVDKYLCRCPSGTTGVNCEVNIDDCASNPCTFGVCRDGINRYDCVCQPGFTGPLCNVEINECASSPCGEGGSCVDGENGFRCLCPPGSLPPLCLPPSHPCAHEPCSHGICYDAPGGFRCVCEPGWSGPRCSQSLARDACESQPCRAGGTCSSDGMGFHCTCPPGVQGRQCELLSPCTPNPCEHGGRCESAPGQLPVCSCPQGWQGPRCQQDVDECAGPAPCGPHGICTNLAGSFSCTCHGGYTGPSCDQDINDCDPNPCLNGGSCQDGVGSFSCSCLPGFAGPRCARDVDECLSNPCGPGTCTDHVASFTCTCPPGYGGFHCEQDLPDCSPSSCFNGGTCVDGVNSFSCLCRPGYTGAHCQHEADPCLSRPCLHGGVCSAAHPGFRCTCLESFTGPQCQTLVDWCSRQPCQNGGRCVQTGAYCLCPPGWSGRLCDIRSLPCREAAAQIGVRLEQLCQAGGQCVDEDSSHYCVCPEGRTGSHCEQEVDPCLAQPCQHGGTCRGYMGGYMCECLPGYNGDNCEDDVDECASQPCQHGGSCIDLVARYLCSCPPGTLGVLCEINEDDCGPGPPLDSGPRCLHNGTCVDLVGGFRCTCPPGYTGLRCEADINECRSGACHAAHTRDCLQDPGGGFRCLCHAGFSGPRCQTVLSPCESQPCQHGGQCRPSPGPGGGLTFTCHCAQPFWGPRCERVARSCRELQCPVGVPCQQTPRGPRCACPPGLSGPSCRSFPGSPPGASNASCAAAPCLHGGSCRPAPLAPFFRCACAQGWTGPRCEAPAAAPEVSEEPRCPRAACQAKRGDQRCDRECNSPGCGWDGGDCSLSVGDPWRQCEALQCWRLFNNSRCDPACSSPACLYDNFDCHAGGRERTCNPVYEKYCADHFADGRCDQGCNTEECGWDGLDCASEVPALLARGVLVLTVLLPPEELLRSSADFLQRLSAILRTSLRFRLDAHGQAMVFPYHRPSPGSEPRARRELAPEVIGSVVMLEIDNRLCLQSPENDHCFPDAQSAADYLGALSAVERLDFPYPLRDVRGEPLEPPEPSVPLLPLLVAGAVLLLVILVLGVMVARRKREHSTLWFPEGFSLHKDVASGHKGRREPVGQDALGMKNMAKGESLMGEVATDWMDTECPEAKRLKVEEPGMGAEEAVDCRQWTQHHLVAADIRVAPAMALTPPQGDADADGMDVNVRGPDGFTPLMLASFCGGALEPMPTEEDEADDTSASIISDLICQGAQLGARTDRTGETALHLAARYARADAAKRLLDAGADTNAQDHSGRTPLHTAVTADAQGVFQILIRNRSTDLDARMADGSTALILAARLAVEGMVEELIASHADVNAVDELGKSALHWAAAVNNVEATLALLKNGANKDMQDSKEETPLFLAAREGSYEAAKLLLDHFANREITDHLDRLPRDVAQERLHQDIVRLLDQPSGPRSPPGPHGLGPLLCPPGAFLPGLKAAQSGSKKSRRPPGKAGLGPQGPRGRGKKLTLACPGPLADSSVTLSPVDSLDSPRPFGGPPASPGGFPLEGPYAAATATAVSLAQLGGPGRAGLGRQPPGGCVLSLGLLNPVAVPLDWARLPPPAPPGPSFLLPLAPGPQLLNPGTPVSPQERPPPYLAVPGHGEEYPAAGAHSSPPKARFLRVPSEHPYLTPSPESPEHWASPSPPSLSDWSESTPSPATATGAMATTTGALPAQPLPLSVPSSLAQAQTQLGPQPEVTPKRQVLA
Chain of Torsin-1A-interacting protein 2 (Homo sapiens) (Q8NFQ8 whole entry, looked up): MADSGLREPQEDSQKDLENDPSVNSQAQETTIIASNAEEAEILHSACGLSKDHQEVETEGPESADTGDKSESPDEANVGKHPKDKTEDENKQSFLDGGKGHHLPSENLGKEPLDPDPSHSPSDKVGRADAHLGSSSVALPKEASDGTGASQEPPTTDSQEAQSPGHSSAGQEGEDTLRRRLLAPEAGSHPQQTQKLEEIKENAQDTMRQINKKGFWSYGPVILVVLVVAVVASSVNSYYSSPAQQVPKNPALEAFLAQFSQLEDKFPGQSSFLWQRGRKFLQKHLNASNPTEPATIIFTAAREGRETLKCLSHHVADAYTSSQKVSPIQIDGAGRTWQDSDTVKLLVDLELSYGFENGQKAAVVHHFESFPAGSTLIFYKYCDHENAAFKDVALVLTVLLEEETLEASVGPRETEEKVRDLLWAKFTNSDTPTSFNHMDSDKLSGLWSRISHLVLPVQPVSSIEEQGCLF

`COCCCN1C(=O)[C@@]2(Cc3ccccc31)c1ccccc1C(=O)N(Cc1ccccc1C(F)(F)F)[C@H]2c1ccc(CO)cc1`: the composite z-score in test [1] is 0.979; in test [5], 2.51; in test [7], -0.143; in [8] it was 0.992; in test [9], 0.627; in [10], -0.121. Moreover, the z-score in [2] is 1.19 (inactive); in test [3], 0.339 (inactive); in [4] it was -1.41 (inactive); in test [6], -0.253 (inactive).

With `O=C1[C@H]2C=C(Br)[C@H](C[C@@H]2OCCCCO)[C@@]12CO2`, the composite z-score in [1] is -0.162; in test [5] it was -0.99; in test [7] it was -0.0778; in [8], -0.0486; in test [9], 0.221; in [10] it was -0.0409. Besides, the z-score in test [2] was 0.176 (inactive); in test [3], -0.248 (inactive); in test [4], 0.93 (inactive); in test [6] it was -1.03 (inactive).

As for `C=CCNC(=O)[C@H]1[C@@H]2C(=O)O[C@@H](c3ccccc3)[C@@H](c3ccccc3)N2[C@@H](c2ccccc2OCCO)[C@]12C(=O)Nc1ccc(C#CC3=CCCCC3)cc12`, the composite z-score in [1] is 1.55; in test [5], 2.58; in [7], -0.117; in test [8], 1.23; in [9], 1.1; in [10], -0.0108. The z-score was 2.06 (inactive) in test [2], -1.27 (inactive) in test [3], 4.78 (inactive) in test [4] and 1.25 (inactive) in test [6].

Turning to `C=CCNC(=O)[C@@H]1[C@H]2C(=O)O[C@H](c3ccccc3)[C@H](c3ccccc3)N2[C@H](c2ccc(OCCO)cc2)[C@@]12C(=O)Nc1ccc(C#CCCO)cc12`, the composite z-score in test [1] was 1.52; in test [5] it was 3.29; in test [7], 0.501; in test [8], 1.36; in [9], 1.12; in [10], 0.692. Besides, the z-score in test [2] was 0.85 (inactive); in [3] it was 0.975 (inactive); in test [4], 3.39 (inactive); in [6], -0.207 (inactive).

On to `COCCOC(=O)N1C(=O)[C@@]2(c3cc(C#Cc4ccc(OC)cc4)ccc31)[C@H](C(=O)N1CCCCCCC1)[C@H]1C(=O)O[C@H](c3ccccc3)[C@H](c3ccccc3)N1[C@@H]2c1ccc(OCCO)cc1`, for which the composite z-score in test [1] is 1.55; in test [5], 2.29; in test [7], 1.59; in test [8], 2.1; in test [9], 1.01; in test [10] it was 0.4. Also, the z-score was -0.821 (inactive) in [2], 0.0405 (inactive) in [3], 3.27 (inactive) in test [4] and 2.36 (inactive) in test [6].

Take `CC(C)C[C@H]1NC(=O)[C@@]23C(=O)N[C@@H](Cc4ccccc4)C2[C@H](C)[C@@]2(C)O[C@H]2C3/C=C/C/C=C\CNC(=O)[C@H](Cc2ccccc2)NC1=O` (stereo not given in full): the composite z-score was 1.14 in [1]; 1.13 in test [5]; -0.157 in test [7]; 1.39 in [8]; 0.937 in test [9]; -0.156 in [10]. The z-score was 0.871 (inactive) in [2], -0.388 (inactive) in [3], -0.332 (inactive) in [4] and 0.11 (inactive) in test [6].

In the case of `[N-]=[N+]=Nc1ccccc1[C@H]1OC(c2ccc(OCCCO)cc2)=N[C@@]1(Cc1ccccc1)C(=O)O`, the composite z-score in test [1] was 1.3; in test [5] it was 3.3; in test [7], -0.0152; in [8], 0.875; in [9] it was 1.11; in test [10] it was -0.0351. The z-score in test [2] was 0.206 (inactive); in test [3], -0.329 (inactive); in test [4], -1.06 (inactive); in test [6], 0.355 (inactive).

`C=CCN1C(=O)[C@]2(O[C@H](CCO)[C@@H]([Si](C)(C)c3ccc(OC)cc3)[C@@H]2C)c2cc(N3C(=O)c4cccc5cccc3c45)ccc21`: the composite z-score is 1.46 in test [1]; 2.01 in [5]; -0.172 in test [7]; 1.69 in [8]; 1.07 in test [9]; -0.137 in test [10]. The z-score in test [2] was 3.36 (inactive); in test [3], 2.8 (inactive); in [4] it was 36.8 (active); in [6], 0.577 (inactive).

On to `CCN(CC)c1ccc(N2CC=CC34O[C@@H]5/C=C\CCC(C)OC(=O)C5[C@H]3C(=O)N(C(CO)C(C)C)[C@@H]4C2=O)cc1` (stereo not given in full), for which the composite z-score in test [1] was 0.746; in test [5], 3.28; in [7], -0.17; in [8] it was -0.995; in test [9], -0.0778; in test [10], -0.13. Further, the z-score was -1.28 (inactive) in [2], -0.892 (inactive) in test [3], -0.924 (inactive) in test [4] and 0.41 (inactive) in test [6].

As to `O=C1O[C@H](c2ccccc2)[C@H](c2ccccc2)N2[C@H]1[C@@H](C(=O)NC[C@H](O)c1ccccc1)[C@]1(C(=O)Nc3ccccc31)[C@H]2c1ccc(OCCO)cc1`, the composite z-score was 1.58 in test [1]; 2.39 in test [5]; -0.147 in [7]; 0.234 in [8]; 0.797 in test [9]; -0.0244 in test [10]. The z-score in test [2] was 2.12 (inactive); in test [3], 1.93 (inactive); in test [4] it was 5.07 (inactive); in test [6], -0.965 (inactive).

`COc1ccc([Si](C)(C)[C@@H]2[C@@H](CCO)O[C@]3(C(=O)N(Cc4ccc(N5C(=O)COc6ccccc65)cc4)c4ccccc43)[C@H]2C)cc1`: the composite z-score in test [1] was 1.5; in test [5], 2.44; in test [7], -0.0375; in test [8] it was 1.17; in [9], 0.767; in [10] it was 0.0192. For the same compound, the z-score in [2] is 3.6 (inactive); in test [3], -0.0953 (inactive); in [4], 35.7 (active); in test [6], 0.49 (inactive).

Turning to `CCCC[C@@H]1C[C@H]1[C@@H](NC(=O)c1ccco1)c1ccc(C(=O)OC)cc1`, the composite z-score in [1] is 0.488; in test [5] it was 1.93; in test [7] it was 0.0258; in test [8], -1.2; in test [9], -0.64; in test [10], -0.171. The z-score is -0.152 (inactive) in [2], -1.61 (inactive) in test [3], 0.06 (inactive) in test [4] and -1.53 (inactive) in test [6].

Regarding `COC(=O)C(CC#Cc1ccc2c(c1)[C@]1(C(=O)N2)[C@H](c2ccc(O)cc2)N2[C@H](c3ccccc3)[C@H](c3ccccc3)OC(=O)[C@H]2[C@@H]1C(=O)Nc1nc2ccccc2s1)C(=O)OC`, the composite z-score stood at 1.54 in [1]; 3.22 in [5]; 0.0669 in [7]; 0.508 in test [8]; 1.13 in test [9]; 0.0414 in test [10]. The z-score is -1.28 (inactive) in test [2], -0.496 (inactive) in test [3], -1.33 (inactive) in test [4] and 0.91 (inactive) in [6].

Turning to `CCOC(=O)C[C@H]1[C@H](OC(=O)c2cc3ccccc3oc2=O)[C@@H](NC(=O)C2CCCCC2)c2cc(OCCCO)ccc2N1C(=O)c1ccccc1`, the composite z-score in test [1] is 0.633; in [5], 1.45; in [7], -0.0668; in test [8], 0.844; in test [9], 0.615; in test [10], 0.25. Besides, the z-score in test [2] is -0.415 (inactive); in [3] it was -0.894 (inactive); in [4] it was -0.0843 (inactive); in test [6], 2.03 (inactive).

The record behind these values is PubChem BioAssay.
